JMJD2E inh: qHTS Assay for Inhibitors of Human Jumonji Domain Containing 2E (JMJD2E) | hit rate 1.6% among 230,000 | JMJD2E catalytic domain, FDH-coupled NADH fluorescence (FDH is formaldehyde dehydrogenase) | Lysine-specific demethylase 4E (Homo sapiens), B2RXH2 | Potency, µM (titrated, usually from 57.1 µM), without a hit: at the highest dose activity change, negative = inhibition, actives largely listed as inhibitors; active = well fitted inhibition curve with a large enough effect, not every such curve was filed as active; inconclusive = small, poorly fitted or top-dose-only effect, or another doubt; inactive = no such curve, though single readings can be large or run the other way;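 note: 0% = wells with enzyme and -100% = buffer wells without enzyme; nearly all actives have a fitted effect of over 50% in size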
Target sequence (B2RXH2 1-337 limits assumed): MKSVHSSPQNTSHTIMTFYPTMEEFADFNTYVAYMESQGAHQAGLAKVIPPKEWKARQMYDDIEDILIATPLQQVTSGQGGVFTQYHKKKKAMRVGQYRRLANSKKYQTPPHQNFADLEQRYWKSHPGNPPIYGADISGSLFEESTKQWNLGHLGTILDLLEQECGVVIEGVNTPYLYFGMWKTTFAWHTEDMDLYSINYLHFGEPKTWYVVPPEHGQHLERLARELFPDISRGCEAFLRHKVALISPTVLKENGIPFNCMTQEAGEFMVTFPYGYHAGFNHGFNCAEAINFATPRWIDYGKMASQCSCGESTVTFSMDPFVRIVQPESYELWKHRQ
Tau fluor cs: Counterscreen qHTS for Inhibitors of Tau Fibril Formation, Fluorescence Polarization; tau K18 P301L Alexa594 fluorescence, heparin fibrillization; Potency, µM (top dose mostly 57.7 µM), without a hit: at the top dose activity change, negative = decrease; hit rate 0.93% among 280,000; note: nearly all actives have a fitted effect of over 55% in size
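Human K18 P301L tau (15 uM unlabeled plus 0.24 uM Alexa 594-labeled, final) in 100 mM sodium acetate pH 7 was mixed with compound and 20 uM heparin and incubated 6 hr at 37 C.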
ALDH1A1 inh: qHTS Assay for Inhibitors of Aldehyde Dehydrogenase 1 (ALDH1A1); Potency, µM (series often up to 75.3 µM), for the others: top-dose activity, negative = inhibition, usual class: inhibitors; Purified ALDH1A1, NADH fluorescence, propionaldehyde substrate; hit rate 7.3% among 220,000; Aldehyde dehydrogenase 1A1 (Homo sapiens), P00352; AID 1030, 2008; active = well fitted inhibition curve with a large enough effect, not every such curve was filed as active; inconclusive = small, poorly fitted or top-dose-only effect, or another doubt; inactive = no such curve, though single readings can be large or run the other way;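 note: plate controls were no enzyme wells and a reference inhibitor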
Tau fibril FP: qHTS for Inhibitors of Tau Fibril Formation, Fluorescence Polarization. Microtubule-associated protein tau (Homo sapiens), P10636. K18 P301L tau heparin fibrillization, Alexa594 FP, 6 h. Potency, µM (titrated, usually from 57.7 µM), inactives show top-dose activity, negative = inhibition, usual class: inhibitors. hit rate 0.39% among 280,000; note: nearly all actives have a fitted effect of over 55% in size
Target sequence (P10636 561-689 P618L limits assumed): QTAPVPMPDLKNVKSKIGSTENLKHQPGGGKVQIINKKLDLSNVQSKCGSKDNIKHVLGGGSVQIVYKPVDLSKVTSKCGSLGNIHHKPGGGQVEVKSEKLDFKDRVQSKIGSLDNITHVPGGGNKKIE
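Compound effects on tau fibrillization are measured by Alexa 594 fluorescence polarization (ex 555, em 632 nm). K18 P301L tau is used at 15 uM with 0.24 uM labeled tracer, and 20 uM heparin induces aggregation over 6 hr at 37 C.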
Tau fibril ThT: qHTS for Inhibitors of Tau Fibril Formation, Thioflavin T Binding; recombinant tau K18 P301L (four-repeat tau fragment), heparin-induced fibrillization, ThT fluorescence; Potency, µM (series often up to 57.4 µM), inactives show at the highest dose activity, negative = inhibition, actives largely listed as inhibitors; Microtubule-associated protein tau (Homo sapiens), P10636; hit rate 2.1% among 270,000; note: nearly all actives have a fitted effect of over 55% in size
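Recombinant human tau K18 fragment […] carrying P301L, 15 uM unlabeled plus 0.24 uM Alexa 594-labeled, was fibrillized with 20 uM heparin in 100 mM sodium acetate pH 7 for 6 hr at 37 C; 30 uM ThT fluorescence read after 1 hr.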
HPGD inh: qHTS Assay for Inhibitors of HPGD (15-Hydroxyprostaglandin Dehydrogenase); hit rate 4.3% among 150,000; AID 894, 2007; 15-hydroxyprostaglandin dehydrogenase [NAD(+)] (Homo sapiens), P15428; Potency, µM, for inactives: at the top dose activity change, negative = inhibition, actives largely listed as inhibitors; purified HPGD, NADH fluorescence kinetic, PGE2 substrate; active = well fitted inhibition curve with a large enough effect, not every such curve was filed as active; inconclusive = small, poorly fitted or top-dose-only effect, or another doubt; inactive = no such curve, though single readings can be large or run the other way
Target sequence (P15428 whole entry, looked up): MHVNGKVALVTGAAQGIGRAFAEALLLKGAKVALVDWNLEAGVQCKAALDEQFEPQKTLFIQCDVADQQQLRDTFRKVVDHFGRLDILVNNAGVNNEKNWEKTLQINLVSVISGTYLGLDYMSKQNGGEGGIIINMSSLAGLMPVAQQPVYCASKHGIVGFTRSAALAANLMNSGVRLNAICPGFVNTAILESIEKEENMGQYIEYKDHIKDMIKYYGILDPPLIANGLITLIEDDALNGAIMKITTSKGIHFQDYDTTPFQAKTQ
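NADH formation kinetics: reaction with 30 uM PGE2 and 1 mM NAD+ (final), 20 nM enzyme, Tris-HCl pH 8 with Tween 20, after 15 min compound preincubation at room temperature. Fluorescence change, last versus first of five reads.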
Starred values were filed as active, the others as inactive; ? = inconclusive; . = not tested or not shown; ! = not confirmed by another sample; [ ] = remark or other dose. In the library only some 9.9% were active in any assay of this set; here they are far more common. Unless noted, calls come from the whole dose curve; as a rule, active = well fitted curve in the direction sought with a large enough effect; inconclusive = small, poorly fitted or top-dose-only effect, or another doubt; inactive = no such curve, though single readings can be large; an effect the other way counts as inactive or inconclusive. Unless noted, % is set by controls: 0 for no effect and ±100 for the full control effect; potency is the fitted concentration of half-maximal effect.

SMILES	JMJD2E inh	Tau fluor cs	ALDH1A1 inh	Tau fibril FP	Tau fibril ThT	HPGD inh
COc1cccc(NCc2cccn2-c2nnc(N3CCC(C)CC3)s2)c1	.	-29.6%	.	6.2%	?	.
CCCSc1cc(NCCOC(C)=O)c([N+](=O)[O-])c2nonc12	0.4%	?	6.1%	-5.6%	?	-25.5%
COc1ccc(C(=O)N(C)c2c(C)n(C)n(-c3ccccc3)c2=O)cc1OC	-5.6%	4.5%	7.3%	4.5%	5.6%	.
NC(=O)CC(NC(=O)c1ccccc1)c1ccc(NCCc2ccc(Cl)cc2)c([N+](=O)[O-])c1 (stereo not given)	2.5%	?	.	-11.6%	12.6µM*	.
NC(=O)c1sc2nc3c(c(-c4ccco4)c2c1N)CCCC3	-0.4%	-17.5%	.	10.3%	?	.
COc1cccc(CNC(=O)CCC2CCCN(C(=O)c3ccc(OC)c(F)c3)C2)c1 (stereo not given)	-2.4%	-10.0%	?	-0.9%	-12.7%	.
CCNC(=S)N1CCn2c(nc3ccccc32)C1	-5.7%	-3.6%	3.8%	-4.7%	-2.0%	-12.2%
CCO[C@@H]1OC(C(=O)NCc2ccccc2)=C[C@H](c2ccc3c(c2)OCO3)[C@H]1CCCO	9.6%	-3.0%	14.1µM*	2.2%	-0.7%	.
CC1(C)Cc2c(sc3ncnc(NNC(=S)NCc4ccccc4)c23)CO1	2.1%	?	1.41µM*	7.1%	-14.4%	-11.2%
COCCn1c(SCC(=O)NCc2ccc3c(c2)OCO3)nc2ccccc2c1=O	1.7%	1.5%	15.0%	-3.5%	0.5%	.
Cc1ccc(NC(=O)COC(=O)CNC(=O)c2ccc(Br)cc2)c(C)c1	1.8%	-12.6%	?	-7.1%	-4.6%	-16.3%
[O-]/[N+](=C\c1ccncc1)c1ccccc1	-3.0%	-10.8%	15µM*	?	?	-11.7%
Cc1ccccc1-c1nsc(SCC(=O)c2ccc(Cl)cc2)n1	7.3%	-14.9%	-9.4%	-5.3%	-18.1%	-20.8%
CC1=C(C(=O)Nc2ccc(F)c(F)c2)C(c2cccs2)NC(=S)N1 (stereo not given)	-3.6%	-0.5%	0.631µM*	-2.6%	1.7%	-6.4%
O=C(NC1CCCCC1)c1ccc(N2CCCC2=O)cc1	-0.9%	-2.4%	3.9%	-0.9%	7.0%	8.91µM*
O=C(CNc1cccc(Cl)c1)NNC(=S)NCc1ccccc1	-3.8%	-26.7%	0.4%	-7.0%	-14.8%	.
CC(C)C(=O)Nc1ccccc1C(=O)OCc1cc(=O)n2nc(C3CC3)sc2n1	.	0.0%	.	2.4%	-11.9%	.
CCCSc1oc(-c2cccs2)nc1S(=O)(=O)c1ccc(Cl)cc1	.	-29.6%	.	-10.3%	-10.7%	.
CCOC(=O)C1=C(SCC)c2cc3c(n2C1=O)CCCC3	5.5%	?	?	?	11.2µM*	-4.6%
COc1ccc(Cn2c(O)c(/C=N/NC(=O)c3cccnc3)c3ccccc3c2=O)cc1	28.2µM*	?	?	9.7%	?	.
Cc1ccc(-n2nc(C(=O)N(C)Cc3ccccc3)c3c4ccccc4n(C)c3c2=O)cc1	.	-22.4%	.	-17.1%	-14.1%	.
Cc1ccc(SCCC(=O)NCC2CCCO2)cc1 (stereo not given)	3.3%	-0.6%	-12.8%	0.4%	-10.2%	15.8µM*
COc1cc(C(=O)Nc2nnc(C3CC3)s2)ccc1OCc1c(C)noc1C	?	4.2%	-7.9%	0.5%	-2.2%	.
COc1ccc(OC)c(C(C)NC(=O)Nc2cccc(C(C)=O)c2)c1 (stereo not given)	-4.4%	-15.0%	11.2µM*	0.6%	-7.9%	.
CCOC(=O)c1sc(=S)n(-c2ccccc2OC)c1N	-9.3%	-0.4%	3.16µM*	-6.2%	2.3%	?
SMILES	JMJD2E inh	Tau fluor cs	ALDH1A1 inh	Tau fibril FP	Tau fibril ThT	HPGD inh
CCN(CC)S(=O)(=O)c1ccc(Cl)c(NC(=O)COC(=O)/C=C/c2ccc(O)c(OC)c2)c1	?	?	?	-5.7%	-6.7%	?
CC(NC(=O)C1CCCO1)c1ccccc1 (stereo not given)	0.0%	-6.7%	5.4%	-1.6%	-8.7%	17.8µM*
COc1cccc(Nc2cc(-c3ccccc3)nc(C)n2)c1	.	28.2µM*[quencher]	.	-9.1%	?	.
COc1ccc(NC(=S)NNC(=O)c2ccc(S(=O)(=O)N3CCOCC3)cc2)cc1	4.1%	7.6%	?	7.3%	-1.4%	.
COc1ccc(-c2ncccc2OC(=O)C23CC4CC(CC(C4)C2)C3)cc1OC	?	-8.9%	?	-2.8%	-7.4%	.
COc1ccc(COC(=O)N/N=C2/C[C@@H](O)[C@@H](O)[C@@H]3[C@@H]4C(=O)N(Cc5ccccc5)C(=O)[C@H]4CC[C@H]23)cc1	.	-8.6%[11.6 µM]	9.8%[13.5 µM]	-2.6%[11.6 µM]	-9.2%[11.5 µM]	.
N#CC1=C(S)N(c2ccc(F)cc2)C(c2ccco2)NC1=O (stereo not given)	-8.8%	-15.8%	?	?	39.8µM*	.
CCOC(=O)c1cc(C#N)c(SCC(=O)c2cc(C#N)c(SC)nc2C)[nH]c1=O	-28.0%	-17.4%	1.26µM*	1.2%	?	1.41µM*
COc1cc2c(cc1NC(=O)Nc1cccc(C)c1)oc1ccccc12	?	7.94µM*[quencher]	?	-1.4%	?	?
CC(=O)Nc1ccc(S(=O)(=O)Oc2ccc(C(=S)N3CCCCC3)cc2)cc1	-9.1%	?	14.1µM*	?	-11.8%	15.8µM*
COC(=O)c1ccccc1SC1CC(=O)N(c2ccccc2)C1=O (stereo not given)	-1.0%	14.3%	?	3.0%	6.6%	14.1µM*
Cc1ccc(SCC(=O)NCC2CCCO2)cc1 (stereo not given)	2.3%	1.8%	5.2%	10.1%	2.0%	.
O=C(CN1CC(c2ccccc2)CC1=O)OCc1ccccc1F (stereo not given)	1.4%	0.0%	8.91µM*	1.6%	-5.0%	-20.6%
Clc1ccc(-c2nnc(-c3ccc(Br)cc3)c(N3CCSCC3)n2)cc1	9.3%	-8.1%	-1.6%	-9.7%	-13.1%	-2.4%
CSc1nc(N2CCOCC2)c2c(c1C#N)CCCCC2	-16.1%	-11.2%	22.4µM*	1.5%	-13.2%	-14.0%
O=S(=O)(NCC(Nc1ccc(Cl)cc1)c1ccccc1)c1ccccc1 (stereo not given)	-4.8%	8.91µM*[quencher]	4.2%	-1.5%	8.2%	-5.4%
Cc1c(C(=O)N(C)C)sc(NC(=O)c2cccc([N+](=O)[O-])c2)c1C#N	-8.7%	-0.8%	-6.3%	5.5%	-6.5%	?
O=C(NCc1ccccc1)c1ccc(S(=O)(=O)N2CCCC2)cc1	-4.4%	-6.2%	?	-3.0%	0.4%	3.3%
COc1ccc(Cl)cc1NC(=O)CCc1c(C)nc2c(c1C)c(=O)n(C)c(=O)n2C	.	-12.9%	.	-9.2%	0.2%	.
Cc1cccc(NC(=O)CSC2=NN3CCCC(=O)N=C3S2)c1C	16.7%	0.4%	31.6µM*	-4.0%	-17.0%	.
